{
  "source": "PubChem BioAssay (EPA / NIEHS)",
  "note": "Active and inactive are the calls of the source. How the source made its calls: active means hit-call score of the fitted dose curve at least 0.9, where 1 is the maximum; inactive means score below 0.9.",
  "data": [
    {"target": "Hepatocyte nuclear factor 3-beta (Homo sapiens) (UniProt Q9Y261)", "sequence (Q9Y261 whole entry, looked up)": "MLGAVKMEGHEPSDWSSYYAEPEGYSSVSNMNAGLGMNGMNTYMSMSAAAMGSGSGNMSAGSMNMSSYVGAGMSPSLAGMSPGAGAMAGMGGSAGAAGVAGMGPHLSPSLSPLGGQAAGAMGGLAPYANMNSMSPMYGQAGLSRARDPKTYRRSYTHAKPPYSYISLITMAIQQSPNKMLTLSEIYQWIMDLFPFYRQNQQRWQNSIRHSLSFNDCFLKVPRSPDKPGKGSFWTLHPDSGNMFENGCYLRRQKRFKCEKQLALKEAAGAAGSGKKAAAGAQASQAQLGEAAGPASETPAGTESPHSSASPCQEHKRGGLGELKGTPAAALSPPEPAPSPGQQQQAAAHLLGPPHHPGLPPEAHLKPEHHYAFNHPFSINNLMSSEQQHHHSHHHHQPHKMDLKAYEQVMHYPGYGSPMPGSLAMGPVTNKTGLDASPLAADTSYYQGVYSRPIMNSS", "assay": "ATG_FoxA2_CIS: Attagene CIS-FACTORIAL HepG2 Assay for human Forkhead box A2 (FOXA2) (AID 2282942)", "conditions": "HepG2 cis-reporter transcription factor activity, 24 h; actives raise or lower the signal", "procedure": "ATG_CIS is a cell-based, multiplexed-readout assay that uses HepG2, a human liver cell line, with measurements taken at 24 hours after chemical dosing in a 24-well plate.ATG_FoxA2_CIS is one of 52 assay component(s) measured or calculated from the ATG_CIS assay. It is designed to make measurements of mRNA induction, a form of inducible reporter, as detected with fluorescence intensity signals by Reverse transcription polymerase chain reaction (RT-PCR) and Capillary electrophoresis technology.Data from the assay component ATG_FoxA2_CIS was analyzed into 1 assay endpoint. This assay endpoint, ATG_FoxA2_CIS, was analyzed with bidirectional fitting relative to DMSO as the negative control and baseline of activity. Using a type of inducible reporter, measures of mRNA for gain or loss-of-signal activity can be used to understand the reporter gene at the transcription factor-level as they relate to the gene FOXA2. Furthermore, this assay endpoint can be referred to as a primary readout, because this assay has produced multiple assay endpoints where this one serves a reporter gene function. To generalize the intended target to other relatable targets, this assay endpoint is annotated to the dna binding intended target family, where the subfamily is forkhead box protein.\nHuman liver HepG2 cells are transiently transfected with multiple reporter transcription units (MRTUs) in 6-well plates using FuGene 6 reagent (Roche; 3 ml FuGene/1 mg DNA). The MRTU constructs are regulated by a cis-regulating element (promoter). […] A major difference between the CIS and TRANS system is that in CIS activities of endogenous TFs are measured, whereas the TRANS assay evaluates changes in activities of exogenous, chimeric NR-Gal4 proteins. […] At the end of 24 hour incubation, total RNA was isolated using TriZol reagent (Invitrogen). The isolated RNA is then reverse-transcribed using oligo(dT) primer and Mo-MLV reverse transcriptase (Invitrogen) with DNAse I (Ambion) treatment for 30 min. The one-tenth of the produced cDNA was amplified by PCR using Taq DNA polymerase (Invitrogen) and two reporter sequence-specific primers. The PCR products were fluorescently labeled by primer extension with 6-arboxyfluorescein (6-FAM) 5'-labeled reporter sequence-specific primer (2 min at 95 C, 20 s at 68 C and 10 min at 72 C) and these products were digested with 5U of HpaI (New England Biolabs) for 2h at 37 C. The fragments were purified using Qiaquick PCR columns (Qiagen), analyzed on an ABI 3130xL genetic analyzer (Applied Biosystems) with peak positions identified by using a set of X-rhodamine (ROX)-labeled MapMarker1000 molecular weight standards (BioVentures). The raw capillary electrophoresis data was processed using Attagraph software (Attagene).", "values": [
      {"smiles": "COC(=O)c1sccc1S(N)(=O)=O", "outcome": "inactive"},
      {"smiles": "Cc1cccc(N)n1", "outcome": "inactive"},
      {"smiles": "CCCCCCOC(=O)C(C)CC", "note": "(stereo not given)", "outcome": "inactive"},
      {"smiles": "CCCCCCCCCCCSCC(=O)O", "outcome": "inactive"},
      {"smiles": "CCOC(=O)Cc1cccc2ccccc12", "outcome": "inactive"},
      {"smiles": "Cc1ccccc1C", "outcome": "inactive"},
      {"smiles": "Cc1cnc(NC(=O)C2=C(O)c3ccccc3S(=O)(=O)N2C)s1", "outcome": "inactive"},
      {"smiles": "CC(=O)C=CC1C(C)=CCC(C)C1(C)C", "note": "(stereo not given)", "outcome": "inactive"},
      {"smiles": "CCOc1nc(F)cc2nc(S(=O)(=O)Nc3c(Cl)cccc3C(=O)OC)nn12", "outcome": "inactive"},
      {"smiles": "CCC(CC)C(=O)O", "outcome": "inactive"},
      {"smiles": "FC(F)(F)C(=NOCC1OCCO1)c1ccc(Cl)cc1", "outcome": "inactive"},
      {"smiles": "O=C(Oc1ccccc1)c1ccc2ccccc2c1O", "outcome": "inactive"},
      {"smiles": "CCCCCCOc1cc(C)c(O)c(C)c1C", "outcome": "inactive"},
      {"smiles": "CCCCCC/C=C\\CCCCCCCC(=O)O", "outcome": "inactive"},
      {"smiles": "NNC(=O)c1cccc(C(=O)NN)c1", "outcome": "inactive"},
      {"smiles": "CC(C)(C)c1n[nH]c(=O)n(N)c1=O", "outcome": "inactive"},
      {"smiles": "CCC(C)OC(=O)c1ccc(O)cc1", "note": "(stereo not given)", "outcome": "inactive"},
      {"smiles": "C=CC(C)(C)C", "outcome": "inactive"},
      {"smiles": "CC(C)c1ccc(C=O)cc1", "outcome": "inactive"},
      {"smiles": "OCCN(CCO)c1ccccc1", "outcome": "inactive"},
      {"smiles": "CC(=O)OCc1ccco1", "outcome": "inactive"},
      {"smiles": "CCCOCCOCCOCCO", "outcome": "inactive"},
      {"smiles": "Cc1cc(C)c(C(=O)O)c(C)c1", "outcome": "inactive"},
      {"smiles": "CC(=O)[C@H]1[C@H](C#N)C[C@H]2[C@@H]3CC=C4C[C@@H](O)CC[C@]4(C)[C@H]3CC[C@@]21C", "outcome": "inactive"},
      {"smiles": "CC(C)=CCC/C(C)=C\\C#N", "outcome": "inactive"},
      {"smiles": "CCCCCCCCCCC=CC#N", "outcome": "inactive"},
      {"smiles": "CCCCCCCCO[C@@H]1O[C@H](CO)[C@@H](O)[C@H](O)[C@H]1O", "outcome": "inactive"},
      {"smiles": "O=P(O)(O)Oc1ccccc1", "outcome": "inactive"},
      {"smiles": "Cc1ccc(N/N=c2\\c(=O)cc/c(=N/Nc3ccc(S(=O)(=O)O)cc3)c2=O)c(C)c1", "outcome": "inactive"},
      {"smiles": "CC(=O)OC(C)C", "outcome": "inactive"},
      {"smiles": "O=CC1CC1", "outcome": "inactive"},
      {"smiles": "CCCCCCCCCCCCCOP(=O)(O)O", "outcome": "inactive"},
      {"smiles": "NC(=O)N=NC(N)=O", "outcome": "inactive"},
      {"smiles": "CCCCCCCCC(=O)OCC", "outcome": "inactive"},
      {"smiles": "CC(C)(C)C1CCCCC1=O", "note": "(stereo not given)", "outcome": "inactive"},
      {"smiles": "C=C1[C@H]2CC[C@@H]3[C@H]2C(C)(C)CCC[C@]13C", "outcome": "inactive"},
      {"smiles": "Cc1c(C)c([N+](=O)[O-])c(C(C)(C)C)c([N+](=O)[O-])c1C", "outcome": "inactive"},
      {"smiles": "COc1ccc(NC(C)=O)cc1N", "outcome": "inactive"},
      {"smiles": "O=C(Nc1ccccc1)c1ccccc1O", "outcome": "inactive"},
      {"smiles": "O=S(=O)(O)CC(O)CCl", "note": "(stereo not given)", "outcome": "inactive"}
    ]}
  ]
}
